Potency and affinity values are given separately. Records with an inconclusive call do not appear. A number with no mark means an inactive call.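 The calls were made as follows: active = compounds whose fitted half-maximal concentration is at most ten times their top tested dose; inconclusive = flat curve with 30 to 70% inhibition, or poor fit; inactive = the rest.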

From PubChem BioAssay AID488930 (Broad Institute, 2010) come the findings set out here.

The assay can be described thus: Candida growth reduction in fluconazole presence – CaCi-2 strain, Alamar Blue, dry powder, set 2, antifungal resistance reversal project, dose response (AID 488930). The conditions noted are these: C. albicans CaCi-2 (fluconazole-resistant clinical isolate) + fluconazole, 48 h; series mostly up to 6 µM; activity change, negative = inhibition: at the top concentration. On the technique in general: Resazurin is reduced to fluorescent resorufin, in cell work by metabolically active cells.
Take `Cc1cc(N2CCN(C(=O)c3ccc(Cl)cc3)CC2)c2ccccc2n1`: the “activity change, negative = inhibition” value is 94.9%.
The value for `O=C(c1ccccc1Cl)N1CCN(c2ccnc3cc(Cl)ccc23)CC1` was -43%.
The value for `O=C(c1ccc(Cl)cc1)N1CCCN(c2ccnc3cc(Cl)ccc23)CC1` was 168%; that for `COCCC(=O)N1CCN(c2ccnc3cc(Cl)ccc23)CC1` was -13.6%; that for `O=C(O)Cn1nc(-c2ccccc2)c2ccccc21` was 2.53%.
The value for `Clc1ccc2c(N3CCNCC3)ccnc2c1` was 10.2%; that for `O=C(c1ccc(Cl)cc1)N1CCN(c2ccncc2)CC1` was 53.9%; that for `O=C(c1ccc(Cl)cc1)N1CCN(c2ncnc3ccccc23)CC1` was 88.1%.
Take `O=C(c1ccc(Cl)cc1)N1CCNCC1`: the “activity change, negative = inhibition” value was -31.8%.
The value for `N#Cc1ccc(N2CCN(C(=O)c3ccc(Cl)cc3)CC2)nc1` was 12.6%; that for `O=C(c1ccc(Cl)cc1)N1CCN(c2ncnc3nc[nH]c23)CC1` was 16.3%.
The value for `O=C(Nc1ccc(Cl)cc1)N1CCN(c2ccnc3cc(Cl)ccc23)CC1` was -63.8%; that for `COc1cccc2c(N3CCN(C(=O)c4ccc(Cl)cc4)CC3)cc(C)nc12` was 164%; that for `COc1ccnc(N2CCN(C(=O)c3ccc(Cl)cc3)CC2)c1` was 5.73%.
The value for `O=C(c1ccc(Cl)cc1)N1CCN(c2cccnc2)CC1` was -10.4%; that for `CCCC(=O)N1CCN(c2ccnc3cc(Cl)ccc23)CC1` was -2.55%.
Consider `Cc1cc(N2CCN(C(=O)c3ccc(Cl)cc3)CC2)c2ccc(F)cc2n1`, for which the “activity change, negative = inhibition” value was 193%.
On to `COc1ccc2c(N3CCN(C(=O)c4ccc(Cl)cc4)CC3)ccnc2c1`, for which the “activity change, negative = inhibition” value is 156%.
The value for `O=C(c1ccc(Cl)cc1)N1CCN(c2ccnc3ccccc23)CC1` was 192%.
